# According to PubChem BioAssay (Tox21):
# Results filed as inconclusive are left out. Entries that show only a call come without a potency. The source made the active and inactive calls. Calls come from the whole dose curve; as a rule, active = well fitted cell-killing curve with a large enough effect in the repeat runs; inconclusive = weak or mixed curves, or effect the other way; inactive = flat fitted curve, though single readings scatter.
# Experiment: qHTS assay to identify small molecule antagonists of the estrogen related receptor signaling pathway with the pleiotropic PPARgamma coactivator (PGC) cell viability counter screen (AID 1224822)
# Conditions: ERR/PGC reporter cell line viability counter screen; series mostly up to 46.1 µM
# Summary of the method: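 Seed PGC/ERR cells (2,000/well); incubate 6 h at 37 C/5% CO2; pin-transfer compounds in DMSO; incubate 17.5 h at 37 C; add CellTiter-Fluor; after 30 min read fluorescence.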
# Potency is the fitted concentration of half-maximal effect.
row,SMILES,Potency
1,O=C1NC(c2cccc([N+](=O)[O-])c2)=CCN1c1ccccc1O,inactive
2,Clc1ccc(N2CCN(Cc3c[nH]c4ncccc34)CC2)cc1,inactive
3,O=c1[nH]c(=S)[nH]c(-c2ccccc2)c1Cc1c(O)ccc2ccccc12,inactive
4,c1ccc2c(c1)CC(N1CCN(c3cccc4c3OCCO4)CC1)C2,inactive
5,CN(C)C(=O)[C@H](O)[C@H](Cc1ccccc1)NC(=O)c1cc2cc(Cl)ccc2[nH]1,inactive
6,COc1cc2nc(N3CCCN(C)CC3)nc(NC3CCN(Cc4ccccc4)CC3)c2cc1OC,10.6 µM (active)
7,COc1ccc(NC(=O)c2ccc(-c3ccc(-c4noc(C)n4)cc3C)cc2)cc1N1CCN(C)CC1,inactive
8,CN1CCC2(CCN3CCc4c(oc5ccccc45)C3C2)N(C)C1=O (configuration not stated),inactive
9,CC(/C=C/c1cccc(Oc2ccc(F)cc2)c1)N(O)C(N)=O (configuration not stated),inactive
10,O=C(Nc1ccncc1)c1cc([N+](=O)[O-])ccc1Cl,inactive
11,Cn1c(=O)c2[nH]c(C3CCCC3)nc2n(C)c1=O,inactive
12,CC(C)(C)[C@]1(O)CCN2C[C@H]3c4ccccc4CCc4cccc(c43)[C@@H]2C1,inactive
13,CC(C)C[C@H](NC(=O)[C@@H](O)[C@H](N)Cc1ccccc1)C(=O)O,inactive
14,CC#CCOC(=O)c1c(C)nc2sc3c(c2c1N)CCC(O)C3 (configuration not stated),inactive
15,COc1ccc(CCn2nnnc2C2(c3ccc(C)cc3)CC2)cc1,inactive
16,c1ccc(CN2CCC3(CCCc4ccccc43)CC2)cc1,inactive
17,C=CCN1CCc2c(cc(O)c(O)c2Cl)C(c2ccccc2)C1 (configuration not stated),inactive
18,O=c1ccc2ccc(O)c(O)c2o1,inactive
19,O=C1NC(=O)/C(=C/c2ccc3nccnc3c2)S1,inactive

row,SMILES,Potency
1,Cc1nn(-c2ccccc2)c(C)c1/C=N/N1CCN(Cc2ccccc2)CC1,inactive
2,Oc1cc2c(cc1O)CN(C(=S)NCCc1ccc(Cl)cc1)CCC2,inactive
3,O=C(Nc1nc2ccccc2n1CCN1CCOCC1)c1cccc([N+](=O)[O-])c1,inactive
4,O=C1Nc2ccc(I)cc2/C1=C/c1cc(Br)c(O)c(Br)c1,inactive
5,OC[C@H]1O[C@@H](n2cnc3cncnc32)[C@H](O)[C@@H]1O,inactive
6,OCc1ccc(-c2nn(Cc3ccccc3)c3ccccc23)o1,inactive
7,CC(C)(CO)Cc1cc(C(C)(C)C)c(O)c(C(C)(C)C)c1,inactive
8,S=C(S)N1CCCC1,0.287 µM (active)
9,C[C@H](Cc1ccc(O)c(O)c1)[C@@H](C)Cc1ccc(O)c(O)c1,inactive
10,COC(=O)C1=C(C)NC(C)=C(C(=O)OC)C1c1cccc(NC(=O)NCCCN2CCC(c3cccc(OC)c3)CC2)c1,20.3 µM (active)
11,COC(=O)[C@H](NC(=O)c1cc(-c2ccccc2)nc2ccccc12)c1ccccc1,inactive
12,CN(C)S(=O)(=O)c1ccc2c(c1)/C(=C/c1cc3c([nH]1)CCCC3)C(=O)N2,inactive
13,COc1ccccc1N1CCN(CCN2C(=O)CC3(CCCC3)CC2=O)CC1,inactive
14,COc1cc2c(cc1O)CC[C@@H]1[C@@H]2CC[C@]2(C)[C@@H](O)CC[C@@H]12,inactive
15,Nc1nc(SCc2ccc([N+](=O)[O-])cc2)c2ncn([C@@H]3O[C@H](CO)C(O)[C@H]3O)c2n1 (some centres not stated),inactive
16,O=c1[nH]c2cc(C(F)(F)F)ccc2n1-c1cc(C(F)(F)F)ccc1O,inactive
17,Nc1nc(Cl)nc2c1ncn2[C@@H]1O[C@H](COP(=O)(O)OP(=O)(O)OP(=O)(O)O)C(O)[C@H]1O (some centres not stated),inactive
18,N#C/C(=C\c1ccc(-c2cc(Cl)ccc2Cl)o1)C(=O)Nc1cccc2ncccc12,14.4 µM (active)
